Active and inactive are the calls of the source.
Key:
[1] = tested on: Plasmodium falciparum Sir2 (PF13_0152, Sir2A); assay: pfSir2 binders on small-molecule microarrays, primary screen, biochemical, small-molecule microarray, 635 nm fluorescence (AID 1098); settings: small-molecule microarray binding, fluorescence 635 nm; higher = more signal;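 further: score merges spot fluorescence intensity with its signal-to-noise ratio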
[2] = small-molecule microarray binders of probe aDKK1, primary screen, biochemical, biotinylated probe, 635/667 nm fluorescence (AID 1099); settings: higher = more signal;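 further: score merges 667nm spot fluorescence with signal to noise across triplicate slides; reference of the scale not given here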
[3] = small-molecule microarray binders of probe aCHRDL2, primary screen, biochemical, biotinylated probe, 635/667 nm fluorescence (AID 1100); settings: higher = more signal
[4] = splicing luciferase reporter signal modulators, primary screen, spliceosome inhibition project, cell-based, HEK293, splice +/- reporter (AID 1101); settings: luminescence, 24 h, higher = more signal, called active from +8 up or from −8 down;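 further: HEK293 cells carrying a splicing-competent luciferase reporter gene; test concentration not given here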
[5] = biological target: Fibroblast growth factor 10 (Homo sapiens) (UniProt O15520); assay: FGF10 binders on small-molecule microarrays, primary screen, biochemical, small-molecule microarray, 635 nm fluorescence (AID 1102); settings: FGF10 binding, fluorescence 635 nm, higher = more signal
Fibroblast growth factor 10 (Homo sapiens), sequence (O15520 whole entry, looked up): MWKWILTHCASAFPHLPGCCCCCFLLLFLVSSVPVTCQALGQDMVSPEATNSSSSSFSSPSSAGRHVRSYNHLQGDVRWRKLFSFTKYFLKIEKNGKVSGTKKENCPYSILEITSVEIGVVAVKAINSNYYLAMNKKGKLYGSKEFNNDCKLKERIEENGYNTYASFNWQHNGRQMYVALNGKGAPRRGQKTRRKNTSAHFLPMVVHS

[6] = tested on: glycogen synthase kinase-3 (GSK3A per assay name; protocol says GSK3B); assay: GSK3 binders on small-molecule microarrays, primary screen, biochemical, small-molecule microarray, 635 nm fluorescence, GSK3A (AID 1103); settings: small-molecule microarray binding, fluorescence 635 nm; higher = more signal; further: the record names both GSK3A and GSK3B
[7] = biological target: Epidermal growth factor receptor (Homo sapiens) (UniProt P00533); assay: EGFR binders on small-molecule microarrays, primary screen, biochemical, small-molecule microarray, 635 nm fluorescence (AID 1104); settings: EGFR binding, higher = more signal;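 further: score merges 667 nm emission intensity with spot signal to noise over triplicate slides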
Epidermal growth factor receptor (Homo sapiens), sequence (P00533 whole entry, looked up): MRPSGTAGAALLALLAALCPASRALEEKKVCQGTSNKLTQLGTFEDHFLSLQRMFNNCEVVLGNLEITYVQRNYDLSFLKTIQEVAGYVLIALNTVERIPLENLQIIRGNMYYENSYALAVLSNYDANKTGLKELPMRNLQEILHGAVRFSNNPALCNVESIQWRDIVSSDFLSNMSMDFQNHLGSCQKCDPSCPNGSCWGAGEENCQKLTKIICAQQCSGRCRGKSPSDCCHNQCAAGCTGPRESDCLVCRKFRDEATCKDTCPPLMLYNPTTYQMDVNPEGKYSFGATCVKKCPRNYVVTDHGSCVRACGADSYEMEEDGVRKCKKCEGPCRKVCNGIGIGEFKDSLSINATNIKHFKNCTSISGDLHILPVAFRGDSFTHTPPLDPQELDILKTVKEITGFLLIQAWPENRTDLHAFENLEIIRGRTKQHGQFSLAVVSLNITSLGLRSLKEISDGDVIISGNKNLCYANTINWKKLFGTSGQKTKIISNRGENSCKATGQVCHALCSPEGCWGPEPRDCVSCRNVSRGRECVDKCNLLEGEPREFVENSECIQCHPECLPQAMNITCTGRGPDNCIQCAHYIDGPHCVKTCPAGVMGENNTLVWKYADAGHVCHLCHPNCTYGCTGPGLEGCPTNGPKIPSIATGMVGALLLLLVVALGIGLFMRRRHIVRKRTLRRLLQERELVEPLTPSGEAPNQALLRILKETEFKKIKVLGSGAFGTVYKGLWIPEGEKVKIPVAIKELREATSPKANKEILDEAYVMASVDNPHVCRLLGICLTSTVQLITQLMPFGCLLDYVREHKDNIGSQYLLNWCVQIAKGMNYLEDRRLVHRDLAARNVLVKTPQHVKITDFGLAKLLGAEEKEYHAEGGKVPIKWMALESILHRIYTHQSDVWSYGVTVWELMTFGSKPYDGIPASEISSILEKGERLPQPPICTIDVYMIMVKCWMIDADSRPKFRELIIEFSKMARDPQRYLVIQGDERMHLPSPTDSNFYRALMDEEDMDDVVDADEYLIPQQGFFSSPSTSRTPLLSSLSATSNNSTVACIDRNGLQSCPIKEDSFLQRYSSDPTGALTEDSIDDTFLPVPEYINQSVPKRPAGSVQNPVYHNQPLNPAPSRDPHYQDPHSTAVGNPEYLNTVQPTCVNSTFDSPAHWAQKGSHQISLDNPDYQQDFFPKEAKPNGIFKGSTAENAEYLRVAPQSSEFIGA

[8] = biological target: Follistatin-related protein 3 (Homo sapiens) (UniProt O95633); assay: FSTL3 binders on small-molecule microarrays, primary screen, biochemical, small-molecule microarray, 635 nm fluorescence (AID 1105); settings: FSTL3 binding, higher = more signal;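 further: score merges emission near 667 nm and signal to noise per printed spot across three slides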
Follistatin-related protein 3 (Homo sapiens), sequence (O95633 whole entry, looked up): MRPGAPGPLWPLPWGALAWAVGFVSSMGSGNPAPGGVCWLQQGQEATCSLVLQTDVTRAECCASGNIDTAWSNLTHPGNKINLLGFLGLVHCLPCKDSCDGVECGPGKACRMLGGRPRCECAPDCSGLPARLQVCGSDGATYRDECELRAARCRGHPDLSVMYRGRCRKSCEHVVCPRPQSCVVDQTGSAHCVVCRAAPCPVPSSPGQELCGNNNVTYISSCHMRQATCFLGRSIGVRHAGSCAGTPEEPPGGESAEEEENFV

[9] = biological target: Dickkopf-related protein 1 (Homo sapiens) (UniProt O94907); assay: DKK1 binders on small-molecule microarrays, primary screen, biochemical, small-molecule microarray, 635 nm fluorescence scan (AID 1106); settings: DKK1 binding, higher = more signal;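 further: score merges emission near 667 nm with signal to noise over three replicate slides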
Dickkopf-related protein 1 (Homo sapiens), sequence (O94907 whole entry, looked up): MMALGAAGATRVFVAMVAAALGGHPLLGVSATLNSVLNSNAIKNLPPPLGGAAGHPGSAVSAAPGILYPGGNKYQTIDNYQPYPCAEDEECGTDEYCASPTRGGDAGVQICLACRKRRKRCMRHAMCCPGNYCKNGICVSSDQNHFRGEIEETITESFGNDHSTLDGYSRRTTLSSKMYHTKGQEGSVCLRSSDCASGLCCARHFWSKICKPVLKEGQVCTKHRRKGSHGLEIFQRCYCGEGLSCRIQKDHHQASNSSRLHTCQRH

[10] = tested on: Inhibin beta A chain (activin A); assay: INHBA (activin A) binders on microarrays, primary screen, biochemical, small-molecule microarray, 635 nm fluorescence scan (AID 1107); settings: small-molecule microarray binding, higher = more signal;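 further: mouse activin A protein probed at 4.33 µg/mL on printed slides; score merges bound-protein fluorescence near 667 nm with spot signal-to-noise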

SMILES | composite z-score [1] | composite z-score [2] | composite z-score [3] | z-score [4] | composite z-score [5] | composite z-score [6] | composite z-score [7] | composite z-score [8] | composite z-score [9] | composite z-score [10]
CC(C)CNC(=O)[C@@]1(c2ccc([N+](=O)[O-])cc2)CC(=O)N(CC23CC4CC(CC(C4)C2)C3)[C@@H]1c1ccc(CO)cc1 | 0.947 | 0.0324 | 0.555 | -2.11 (inactive) | 1.24 | 0.715 | 0.283 | 0.58 | 0.127 | 0.328
COCCOC(=O)N1C(=O)[C@@]2(c3cc(C#CC4(O)CCCCCC4)ccc31)[C@H](C(=O)N1CCCCCCC1)[C@H]1C(=O)O[C@H](c3ccccc3)[C@H](c3ccccc3)N1[C@@H]2c1ccccc1OCCO | 1.6 | 1.56 | 1.44 | 0.0811 (inactive) | 0.933 | 1.32 | 0.75 | 1.46 | 1.18 | 1.63
[N-]=[N+]=Nc1ccccc1[C@@H]1OC(c2ccc(OCCCO)cc2)=N[C@]1(CCS(=O)(=O)c1ccccc1)C(=O)N1CCOCC1 | 1.43 | 1.04 | 0.994 | -0.4 (inactive) | 1.37 | 1.09 | 0.569 | 1.36 | 0.14 | 1.58
COc1ccc([Si](C)(C)[C@H]2[C@H](CC(=O)N(CCO)Cc3ccccc3)O[C@@]3(C(=O)N(Cc4cccc(N5CCC5=O)c4)c4ccccc43)[C@@H]2C)cc1 | 1.32 | 0.122 | 0.0014 | -2.18 (inactive) | 0.697 | 0.599 | 0.4 | 0.893 | 0.696 | 0.928
COC(=O)[C@]1(Cc2ccccc2N=[N+]=[N-])N=C(c2ccc(OCCCO)cc2)O[C@@H]1c1ccccc1N=[N+]=[N-] | 1.35 | 0.0046 | 0.191 | -0.71 (inactive) | 0.0833 | -0.383 | -0.049 | 0.488 | -0.0862 | 0.755
CCOC(=O)C1=CC[C@@H](c2ccccc2Cl)N(S(=O)(=O)c2ccc(C)cc2)C1 | 1.17 | 0.342 | 0.928 | -1.97 (inactive) | 0.403 | 0.196 | -0.138 | 0.0633 | -0.794 | 0.304
[N-]=[N+]=NCc1ccccc1C[C@]1(C(=O)O)N=C(c2ccc(OCCCO)cc2)O[C@H]1c1ccccc1CN=[N+]=[N-] | 1.07 | 0.804 | 1.01 | -1.17 (inactive) | 0.126 | 0.421 | -0.125 | 0.541 | -0.742 | 0.458
O=C1C2C=CC(C(O)c3ccc(-c4ccccc4)s3)N(n3cnnc3)C2C(=O)N1Cc1ccccc1 (stereo not given) | 0.633 | 0.0447 | 0.746 | -0.36 (inactive) | 0.0262 | -0.751 | -0.486 | -0.435 | -0.539 | 0.631
C=C(C(=O)CC[C@H](OC(C)=O)c1ccc(OCCO)cc1)C(C)C | -0.478 | -0.267 | -0.906 | -3.58 (inactive) | 1.37 | -0.479 | 0.982 | 0.876 | 2.01 | -0.0025
C[C@H]1NC(=O)[C@H](Cc2ccccc2)NC(=O)[C@@]23C(=O)N[C@@H](Cc4ccccc4)C2[C@H](C)[C@@]2(C)O[C@H]2C3/C=C/C/C=C\CNC1=O (stereo not given in full) | 0.444 | -0.245 | -0.471 | 0.587 (inactive) | -0.354 | -1.16 | 0.203 | -0.0523 | 0.461 | 1.45
O=C1C2C=CC(C(O)c3ccc(B(O)O)cc3)N(Nc3ccccc3)C2C(=O)N1c1ccccc1 (stereo not given) | -0.0545 | 0.82 | 0.634 | -0.451 (inactive) | -0.322 | -1.15 | -0.134 | -0.593 | -0.502 | 1.16
CCOC(=O)C1=C[C@@H](CC)N(S(=O)(=O)c2ccc(C)cc2)[C@H]1c1ccccc1 | 0.689 | -0.1 | 0.521 | 0.803 (inactive) | 0.769 | 1.01 | 0.586 | 0.59 | 0.43 | 0.538
COc1ccc(C(=O)Nc2cccc(CN3C(=O)[C@]4(O[C@H](CC(=O)N5CCC[C@H]5CO)[C@@H]([Si](C)(C)c5ccc(OC)cc5)[C@@H]4C)c4ccccc43)c2)cc1 | 1.27 | -0.202 | -0.067 | -0.0342 (inactive) | 0.703 | 1.12 | 0.317 | 0.737 | 0.65 | -0.0762
CCCCC=C[C@@H](NC(=O)c1ccc(C(=O)OC)cc1)c1ccccc1 | 0.741 | -0.095 | 0.613 | -3.67 (inactive) | 0.335 | 0.804 | 0.239 | 0.279 | 0.393 | 0.629
COCCOC(=O)N1C(=O)[C@@]2(c3cc(C#CCC(C(=O)OC)C(=O)OC)ccc31)[C@H](C(=O)N1CCN(c3ncccn3)CC1)[C@H]1C(=O)O[C@H](c3ccccc3)[C@H](c3ccccc3)N1[C@@H]2c1ccc(OCCO)cc1 | 1.56 | -0.0747 | 0.0277 | -0.923 (inactive) | 0.699 | 1.1 | 0.275 | 0.626 | -0.0047 | 0.149
COCCCNC(=O)[C@@]1(c2ccc([N+](=O)[O-])cc2)CC(=O)N(CC23CC4CC(CC(C4)C2)C3)[C@@H]1c1ccc(CO)cc1 | 1.61 | 0.0245 | -0.0133 | 0.00653 (inactive) | 1.22 | 1.31 | 0.905 | 1.48 | 1.08 | 0.703

— PubChem BioAssay
